# Test results taken from the supplement of paper PMC8975748.
# Counter-ions that a name gives are not always drawn.
# Test system: Saccharomyces cerevisiae BY4741 SeMeCo community
# Assay: z-score of subpopulation abundance vs DMSO median, subpopulation auxotrophic for L; higher = larger share of this subpopulation than in DMSO controls
# Conditions: 10 µM; 24 h; SM minimal medium; subpopulation (auxotrophy): L
# Protocol: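 Fluorescent four-plasmid SeMeCo (self-establishing metabolically cooperating S. cerevisiae BY4741 community; plasmids pH-mRuby2, pL-mWasabi, pU-eCFP, pM-TagRFP657) was grown 24 h in minimal SM medium with each Selleck FDA-approved drug at 10 µM in 384-well plates. Cells were fixed and imaged by high-content confocal microscopy. For each auxotrophic subpopulation (and the prototroph), a z-score gives the deviation from the DMSO vehicle-control population median.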
row,SMILES,z-score of subpopulation abundance
1,CCCCCCCCCCCCCCCCCCOP(=O)([O-])OC1CC[N+](C)(C)CC1 [Perifosine (KRX-0401)],-0.46
2,Cn1c(=O)c2c(ncn2CC(O)CO)n(C)c1=O (stereo not given) [Dyphylline],-0.69
3,CC(NCCC(c1ccccc1)c1ccccc1)c1ccccc1 (stereo not given) [Fendiline hydrochloride],0.03
4,Cc1cc(C)nc(NS(=O)(=O)c2ccc(N)cc2)n1 [Sulfamethazine],0.4
5,CC(C(=O)O)c1cccc(C(=O)c2ccccc2)c1 (stereo not given) [Ketoprofen],1.73
6,CC[C@H]1OC(=O)[C@H](C)[C@@H](O[C@H]2C[C@@](C)(OC)[C@@H](O)[C@H](C)O2)[C@H](C)[C@@H](O[C@@H]2O[C@H](C)C[C@H](N(C)C)[C@H]2O)[C@](C)(O)C[C@@H](C)CN[C@H](C)[C@@H](O)[C@]1(C)O [Azathramycin],-0.61
7,C[N+]1(C)CCC(OC(=O)C(O)(c2ccccc2)C2CCCC2)C1 (stereo not given) [Glycopyrrolate],-0.73
8,NS(=O)(=O)Cc1noc2ccccc12 [Zonisamide],1.91
9,CC(=O)OCC[N+](C)(C)C [Acetylcholine iodide],-0.73
10,Cn1c(=O)c2[nH]cnc2n(C)c1=O [Aminophylline],0.83
11,O=C1OC(CN2CCOCC2)CN1/N=C/c1ccc([N+](=O)[O-])o1 (stereo not given) [Furaltadone HCl],-0.94
12,O=C(C1CCCCC1)N1CC(=O)N2CCc3ccccc3C2C1 (stereo not given) [Praziquantel],0.31
13,CN(C)CC/C=C1/c2ccccc2Sc2ccc(Cl)cc21 [Chlorprothixene],-0.89
14,NC(=O)OCC(COC(N)=O)c1ccccc1 [Felbamate],-0.15
15,C/C=C\c1ccc(O)c(OC)c1 [Isoeugenol],0.4
16,CC1=CC[C@@](O)(C(C)C)CC1 [Terpinen-4-ol],0.37
17,Cc1c(-c2ccccc2)oc2c(C(=O)OCCN3CCCCC3)cccc2c1=O [Flavoxate HCl],0.83
18,COc1ccc2cc3[n+](cc2c1OC)CCc1cc2c(cc1-3)OCO2 [Berberine chloride],0.44
19,CC(C(O)c1ccc(O)cc1)N1CCC(Cc2ccccc2)CC1 (stereo not given) [Ifenprodil Tartrate],-0.15
20,CC[C@H](c1ccc(O)cc1)[C@@H](CC)c1ccc(O)cc1 [Hexestrol],-0.78

row,SMILES,z-score of subpopulation abundance
1,CO/N=C(\C(=O)N[C@@H]1C(=O)N2C(C(=O)O)=C(COC(C)=O)CS[C@H]12)c1csc(N)n1 [Cefotaxime sodium],-0.14
2,CCN[C@@H]1C[C@H](N)[C@@H](O[C@H]2OC(CN)=CC[C@H]2N)[C@H](O)[C@H]1O[C@H]1OC[C@](C)(O)[C@H](NC)[C@H]1O [Netilmicin Sulfate],-0.06
3,CO[C@@]1(NC(=O)Cc2cccs2)C(=O)N2C(C(=O)O)=C(COC(N)=O)CS[C@@H]21 [Cefoxitin sodium],-1.28
4,Cc1cccc(C)c1NC(=O)C1CCCCN1C (stereo not given) [Mepivacaine HCl],-0.36
5,CC[C@@]1(O)C(=O)OCc2c1cc1n(c2=O)Cc2cc3cc(O)ccc3nc2-1 [Hydroxy Camptothecine],2.31
6,CN1CCC(=C2c3ccccc3CCc3sccc32)CC1 [Pizotifen Malate],0.36
7,CO/N=C(\C(=O)N[C@@H]1C(=O)N2C(C(=O)O)=C(CSc3nc(C)c(CC(=O)O)s3)CS[C@H]12)c1csc(N)n1 [Cefodizime Sodium],-0.39
8,Cc1ccc(-c2cc(C(F)(F)F)nn2-c2ccc(S(N)(=O)=O)cc2)cc1 [Celecoxib],0.82
9,CC1(C)S[C@@H]2[C@H](NC(=O)Cc3ccccc3)C(=O)N2[C@H]1C(=O)O.CCN(CC)CCOC(=O)c1ccc(N)cc1 [Penicillin G Procaine],0.99
10,CN1CCN(CCCN2c3ccccc3Sc3ccc(C(F)(F)F)cc32)CC1 [Trifluoperazine 2HCl],-0.42
11,Cc1c(OCC(F)(F)F)ccnc1C[S+]([O-])c1nc2ccccc2[nH]1 (stereo not given) [Lansoprazole],1.12
12,COc1cc2c(cc1OC)[C@@H]1Cc3ccc(OC)c(OC)c3CN1CC2 [Rotundine],-0.28
13,C/C(=C\C(=O)OCCCCCCCCC(=O)O)C[C@@H]1OC[C@H](C[C@@H]2O[C@H]2[C@@H](C)[C@H](C)O)[C@@H](O)[C@H]1O [Mupirocin calcium],-0.72
14,COc1cc([C@@H]2c3cc4c(cc3[C@@H](O[C@@H]3O[C@@H]5CO[C@@H](c6cccs6)O[C@H]5[C@H](O)[C@H]3O)[C@H]3COC(=O)[C@H]23)OCO4)cc(OC)c1O [Teniposide],1.6
15,CCC(=O)NS(=O)(=O)c1ccc(-c2c(-c3ccccc3)noc2C)cc1 [Parecoxib Sodium],0.68
16,C[C@@H]1CN(c2c(F)c(N)c3c(=O)c(C(=O)O)cn(C4CC4)c3c2F)C[C@H](C)N1 [Sparfloxacin],0.07
17,NCc1ccccc1CC(=O)N[C@@H]1C(=O)N2C(C(=O)O)=C(CSc3nnnn3CC(=O)O)CS[C@H]12 [Ceforanide],2.29
18,C[n+]1ccccc1C=NO [Pralidoxime Iodide],-0.18
19,C[N+]1(C)CCC(=C(c2ccccc2)c2ccccc2)CC1 [Diphemanil Methylsulfate],-0.56
20,CC[C@H]1OC(=O)[C@H](C)[C@@H](O[C@H]2C[C@@](C)(OC)[C@@H](O)[C@H](C)O2)[C@H](C)[C@@H](O[C@@H]2O[C@H](C)C[C@H](N(C)C)[C@H]2O)[C@](C)(O)C[C@@H](C)CN(C)[C@H](C)[C@@H](O)[C@]1(C)O [Azithromycin],0.82
